# FLuc counter = qHTS profiling assay for firefly luciferase inhibitor/activator using purifed enzyme and Km concentrations of substrates (counterscreen for miR-21 project). purified FLuc, Km substrates, luminescence inhibition. Potency, µM (top dose mostly 57.5 µM), without a hit: at the highest dose activity change, negative = inhibition, most hits filed as inhibitors. 360,000 tested, 6.9% active;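 also: plate controls were vehicle for no effect and reference inhibitor for full effect; nearly all actives have a fitted effect of over 55% in size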
# Target sequence (P08659 whole entry, looked up): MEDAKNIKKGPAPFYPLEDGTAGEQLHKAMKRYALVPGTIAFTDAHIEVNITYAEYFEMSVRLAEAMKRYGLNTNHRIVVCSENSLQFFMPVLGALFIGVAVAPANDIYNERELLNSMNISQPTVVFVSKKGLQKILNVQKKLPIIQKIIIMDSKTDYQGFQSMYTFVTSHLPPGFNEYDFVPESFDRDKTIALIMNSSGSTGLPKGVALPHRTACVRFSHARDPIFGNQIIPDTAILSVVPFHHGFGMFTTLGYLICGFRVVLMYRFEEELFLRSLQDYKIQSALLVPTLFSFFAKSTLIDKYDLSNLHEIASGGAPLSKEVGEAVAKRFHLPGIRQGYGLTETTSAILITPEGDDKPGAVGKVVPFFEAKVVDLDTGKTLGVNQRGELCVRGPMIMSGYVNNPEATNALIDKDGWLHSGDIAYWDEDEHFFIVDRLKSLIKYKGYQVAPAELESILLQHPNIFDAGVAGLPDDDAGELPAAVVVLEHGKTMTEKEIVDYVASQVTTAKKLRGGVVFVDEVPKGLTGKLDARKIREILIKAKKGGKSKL
#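 Purified P. pyralis luciferase, 10 nM final, with Km-level 10 uM D-luciferin and 10 uM ATP in 50 mM Tris acetate pH 7.5, 10 mM Mg acetate, 0.01% Tween-20, 0.05% BSA; 6-point qHTS titration about 60 µM downward; luminescence read.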
# SMN2 splice enh = qHTS Assay for Enhancers of SMN2 Splice Variant Expression; HEK293 SMN2-luciferase splicing reporter, luminescence, 30-36 h; 210,000 tested, 2.8% active; Potency, µM (titrated, usually from 46.1 µM), inactives show at the highest dose activity change, positive = activation, usual class: activators; also: % of control where 0% means no effect; nearly all actives have a fitted effect of over 55% in size
#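 HEK293 cells carry an SMN2 […]–luciferase reporter in which exon 7 inclusion puts luciferase in frame. Cells were plated 10-12 h before compound addition, then incubated 30-36 h at 37C. ONE-Glo luminescence was read; sodium butyrate at 4.5 mM final served as control.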
# Rab9 promoter act = qHTS Assay for Rab9 Promoter Activators; Huh7 Rab9 promoter-luciferase reporter, luminescence, 24 h; Potency, µM (series often up to 9.22 µM), for inactives: at the highest dose activation, negative = inhibition, usual class: activators; 320,000 tested, 2.8% active; AID 485297, 2010; also: % of control where 0% means no effect; nearly all actives have a fitted effect of over 60% in size
#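 Luciferase signal after 10 min detection reagent at ambient indicates Rab9 promoter upregulation; stably transfected Huh7 cells were treated 24 h with compound in DMSO at 37 °C, 5% CO2.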
# NPC1 promoter act = qHTS Assay for NPC1 Promoter Activators; Huh7 NPC1 promoter luciferase reporter, 24 h; Potency, µM (series often up to 9.22 µM), for the others: top-dose activation, usual class: activators; 320,000 tested, 2.4% active; AID 485313, 2010; also: % of control where 0% means no effect; nearly all actives have a fitted effect of over 60% in size
#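 Stably transfected Huh7 (NPC1 promoter→luciferase), 1500 cells/well in Opti-MEM + 10% FBS, 2 h settle, then compound 24 h at 37 °C. Luminescence after 10 min with Amplite reagent.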
# ELG1 genotoxic = qHTS screen for small molecules that induce genotoxicity in human embryonic kidney (HEK293T) cells expressing luciferase-tagged ELG1. HEK293T ELG1-luciferase reporter, luminescence, 16 h. Potency, µM (titrated, usually from 46 µM), for the others: at the top dose activity change, positive = activation, usual class: activators. 330,000 tested, 1.3% active. AID 504466, 2011; also: % of control where 0% means no effect; nearly all actives have a fitted effect of over 60% in size
#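 After overnight (16 hr) compound treatment at 37 °C, ELG1-luciferase HEK293T cells were lysed with ONE-Glo; luminescence quantified 30 min later at room temperature.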
# Luc counter = Counterscreen for Luciferase (Kinase-Glo TM) Inhibition; Kinase-Glo luciferase, ATP luminescence, 8 min; Luciferin 4-monooxygenase (Photuris pensylvanica), Q27757; 200,000 tested, 0.28% active; Potency, µM (top dose mostly 38.3 µM), for the others: at the highest dose activity change, negative = inhibition, hits mostly inhibitors; also: % is scaled to controls: 0 for no effect and ±100 for the full control effect; nearly all actives have a fitted effect of over 60% in size
#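 Kinase-Glo luciferase light output from ATP and luciferin was measured with 10 uM ATP, within the enzyme's linear range. Buffer: 50 mM imidazole pH 7.2, 50 mM KCl, 7 mM MgCl2, 0.01% Tween 20, 0.05% BSA; luminescence read after 8 min at ambient temperature.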
# The depositor's hits bear a star; ? = inconclusive; . = not tested or not shown. Sampled rows, rich in hits. Any-hit rate of the full collection: about 7.3%. Calls follow the shape of the dose curve; as a rule, active = well fitted curve in the direction sought with a large enough effect; inconclusive = small, poorly fitted or top-dose-only effect, or another doubt; inactive = no such curve, though single readings can be large; an effect the other way counts as inactive or inconclusive. Potency is read from the fitted curve at half-maximal effect.
SMILES,FLuc counter,SMN2 splice enh,Rab9 promoter act,NPC1 promoter act,ELG1 genotoxic,Luc counter
CCCCN1C(N)=NC[C@H]1Cc1ccc(O)cc1,0%,.,-3%,-3%,2%,.
COc1ccc(CNC(=O)C2CCCN(c3nnc(C)c4c(C)n(-c5ccc(C)cc5)nc34)C2)cc1 (stereo not drawn),-13%,.,.,.,.,.
O=c1[nH]c2ccccc2nc1/C=C/c1ccccc1,1.9µM*,.,1.8µM*,4µM*,?,.
CCOn1c(=O)c(-c2cccc(Br)c2)[n+]([O-])c2ccccc21,-2%,.,-6%,-6%,1%,.
CCOC(=O)c1cccc(NC(=O)c2ccc(N(C)C)cc2)c1,1.7µM*,?,0.28µM*,0.4µM*,8%,-5%
O=C(COc1ccc(Br)cc1)Nc1ccc(NC(=O)c2ccccc2)cc1,0%,.,18%,24%,17%,.
Fc1cccc(Cn2ccc(-c3ccc4c(c3)OCO4)n2)c1,21µM*,?,26%,28%,15%,0%
CCC(=O)N1CCc2cc(Br)cc(S(=O)(=O)Nc3ccccc3C(=O)OC)c21,-1%,25%,.,.,.,.
O=C(CNC(=O)c1cccc(Br)c1)N/N=C/c1ccc2c(c1)OCO2,17µM*,.,2%,0%,?,.
O=C(Nc1cccs1)Nc1ccccc1Cl,27µM*,-56%,22%,14%,?,-11%
CCC(C(=O)Nc1ccccc1OC)n1nc(C)c2sc3ccccc3c2c1=O (stereo not drawn),5%,.,.,.,.,.
COc1ccccc1N1CCN(C(=O)c2ccc(NC(C)=O)cc2)CC1,4%,-24%,0%,-3%,-2%,1%
O=C(Nc1cccc(C(=O)N2CCN(c3ccccc3)CC2)c1)c1nsc2ccccc12,2.7µM*,.,.,.,.,.
O=C(Nn1c(C2CCCCC2)nc2ccccc2c1=O)c1cc(Cl)ccc1[N+](=O)[O-],0%,?,-13%,0%,-1%,-4%
O=C(Nc1ccc(C(=O)N2CCN(c3ccc(F)cc3)CC2)cc1)c1nsc2ccccc12,7.6µM*,.,.,.,.,.
COc1cc2ccccc2cc1C(=O)Nc1ccccc1N1CCN(S(C)(=O)=O)CC1,0%,-7%,.,.,.,-3%
N/C(=N\OC(=O)Cc1cccs1)c1ccc(Cl)cc1,13µM*,.,24%,20%,?,.
O=c1oc2ccccc2cc1-c1nnc(NCc2ccco2)s1,2.7µM*,11µM*,0.71µM*,1.1µM*,?,-7%
Cc1ccc(C(=O)N/C(=C\c2ccccc2)C(=O)OCc2ccccc2)cc1,15µM*,20µM*,?,?,?,0%
O=C(CSc1nnnn1C1CCCC1)Nc1cccc(NC(=O)c2ccco2)c1,?,-1%,-1%,-1%,1%,-6%
Cc1nc(S/C(=C/c2ccc(-c3ccc(C(=O)O)cc3)o2)C(=O)O)n[nH]1,?,.,2%,0%,1%,.
O=C(CCC(=O)N(CC(=O)NC1CCCCC1)c1ccccc1F)Nc1nccs1,-1%,.,-1%,1%,-6%,.
O=C(Nc1ccc(Cl)cn1)c1cccc(F)c1,11µM*,16µM*,?,?,?,-29%
CCCNC(=O)Nc1cc(C)on1,4%,-14%,1%,-3%,1%,-2%
O=C(COc1cccc2cccnc12)Nc1ccccc1,21µM*,?,4µM*,?,11%,-1%
O=C(O)CSCNC(=O)C12CC3CC(CC(C3)C1)C2,0%,15%,1%,1%,-2%,-4%
CC(=O)C1=C(O)C(=O)N(c2nccs2)C1c1ccc(Br)cc1 (stereo not drawn),5%,-37%,3%,-3%,4%,-1%
CCn1cc(Br)c(C(=O)Nc2cccc(Cl)c2)n1,?,11µM*,2µM*,4µM*,?,1%
COc1cc(Cl)c(C)cc1NC(=O)c1cccc(OC)c1OC,6.7µM*,?,?,?,18%,-3%
